# Laboratory results as given in PubChem BioAssay AID1947 (The Scripps Research Institute Molecular Screening Center, 2009).
# The campaign covered roughly 300,000 compounds. About 990 (0.33%) were called active. The list comes from a sample in which actives are over-represented; it also holds similar structures and randomly drawn compounds. Unmarked numbers belong to inactive results.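 The calls were made as follows: active = inhibition above the screen mean inhibition plus 3 SD, computed separately per campaign (cut at about 18% in these data); inactive = the rest.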
# System: Fam108B (ABHD17B) serine hydrolase [Mus musculus]
# Test: inhibition of Fam108B (ABHD17B) hydrolase – biochemical, fluorescence polarization, counter-screen for RBBP9 inhibitor project, primary screen (AID 1947);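 also: inhibitors lower polarization as less probe binds the enzyme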
# Conditions: recombinant Fam108B, FP-Rh probe fluorescence polarization; at 9.51 µM; active compounds read high
row,SMILES,inhibition
1,Cc1cc(C)cc(NC(=O)NCc2ccccn2)c1,-2.47%
2,CCN(CC(=O)NCc1ccc(Cl)cc1)C(=O)CSc1ccccc1,1.51%
3,Cc1ccc(-c2nc3c(cnn3-c3ccccc3)c(=O)o2)cc1,22.6% (active)
4,COc1ccccc1-c1nnc(-c2ccc(F)cc2)o1,-1.04%
5,O=C(NN=C1CCC(=NNC(=O)c2cccnc2)CC1)c1cccnc1,-0.8%
6,CCN(CC(=O)Nc1ccc2c(c1)OCO2)S(=O)(=O)c1ccccc1,3.09%
7,O=c1cc(O)nc(SCc2ccccc2Cl)[nH]1,-1.05%
8,Oc1oc(-c2ccccc2Br)nc1/C=N/c1ccccn1,25.5% (active)
9,O=C(CCC(=O)n1ncc2ccccc21)NCc1ccccc1Cl,0.79%
10,COc1ccc2oc(C(=O)N(CC(C)C)C3CCS(=O)(=O)C3)c(C)c2c1 (stereo not drawn),3.82%
11,CC(C)(C)c1ccc(/C=C2\SC(=O)N=C2N)cc1,-2.33%
12,CC(C)(C)C(=O)Nc1c(Br)c(C2CC2)nn1-c1ccccc1,1.83%
13,O=C(CN1CCN(c2ccc(O)cc2)CC1)Nc1cc(S(=O)(=O)N2CCOCC2)ccc1Cl,1.19%
14,Oc1c(Cl)cc(Cl)c(Cl)c1Cc1c(O)c(Cl)cc(Cl)c1Cl,48% (active)
15,COc1c(F)c(F)c(-c2csc(N)n2)c(F)c1F,2.83%
16,Cc1nn(Cc2ccc(F)cc2)c(C)c1NC(=O)c1noc2c1CCc1ccccc1-2,-3.92%
17,N/C(=N\OC(=O)CCc1ccccc1)c1cccnc1,-0.43%
18,COc1ccc(OC)c(Nc2nc(-c3ccc(O)c(O)c3)cs2)c1,20.1% (active)
19,CC(=O)c1ccc(-c2ccc(Cn3c(C)nc4cc(N)c(C)nc43)cc2)cc1,-2.95%
20,COc1ccc(N2CCN(S(=O)(=O)c3cc4c5c(c3)C(C)C(=O)N5CCC4)CC2)cc1 (stereo not drawn),2.45%

row,SMILES,inhibition
1,O=C(OCC1OC(Oc2ccc(O)cc2)C(O)C(O)C1O)c1ccccc1 (stereo not drawn),-4.47%
2,CN(C)c1ccc(NC(=O)CN2C3CCCC2CC(NC(=O)c2ccccc2)C3)cc1 (stereo not drawn),-3.02%
3,Cc1cc(C)cc(C(=O)NC2C(=O)N3C(C(=O)O)=C(CSc4nnc(C)s4)CSC23)c1 (stereo not drawn),0.52%
4,COc1ccc(-c2csc3nc(-c4ccccc4F)oc(=O)c23)cc1OC,21.9% (active)
5,COc1ccc(C2NC(=O)c3ccccc3N2)cc1 (stereo not drawn),-0.94%
6,COc1ccc2nc(Nc3nc4cc5c(cc4s3)OCCO5)sc2c1,33.1% (active)
7,CC(C)C(=O)N1CCC2(CC1)Oc1ccc(F)cc1C(=O)C21CC(c2ccccc2)=NO1 (stereo not drawn),1.14%
8,CCOc1cc(NC(=S)NCCCOC)c(OCC)cc1NC(=O)c1ccco1,-0.81%
9,C=CCCC(=O)Nc1nc(C)c(-c2csc(Nc3ccc(Cl)cc3)n2)s1,-6.01%
10,O=C(O)CCN=C1CCc2ccccc2N1,9.07%
11,COc1ccc(NS(=O)(=O)c2cc(NC(=O)CC(=O)c3ccc([N+](=O)[O-])cc3)ccc2C)cc1,18.6% (active)
12,CCOC(=O)c1c(CC(C)C)csc1/N=C/C1=C(O)CCCC1=O,-3.29%
13,COc1ccc(NC(=O)CCCN2C(=O)C(c3ccccc3)Oc3cccnc32)cc1 (stereo not drawn),-1.86%
14,O=[N+]([O-])c1ccc(N/N=C/c2ccccc2)cc1,5.14%
15,O=C(COC(=O)c1cc(=O)[nH]c2ccccc12)Nc1nc(-c2cccc(Br)c2)cs1,-30.4%
16,CC(N=Cc1nc(-c2ccccc2)oc1O)c1ccccc1 (stereo not drawn),4.55%
17,CCOC(=O)c1sc(=NC(=O)/C=C/c2cccs2)n(C)c1C,-2.21%
18,O=C(CN1CCN(Cc2ccc(F)cc2Cl)C1=O)NCc1cccs1,2.32%
19,CCn1c(SCc2ccccc2)nc2c(c1=O)SCC2,5.08%
20,O=C(Nc1ccc2ccccc2c1)Nc1ccc2snnc2c1,-25.9%

row,SMILES,inhibition
1,Cc1ccc(CN(C)Cc2cc(=O)oc3cc(C)c(Cl)cc23)cc1,9.93%
2,COc1ccccc1CN1CCNC(=O)C1CC(=O)N(C)CC1CCOCC1 (stereo not drawn),1.34%
3,O=C(COC(=O)CCCNC(=O)c1ccc(Cl)cc1)Nc1cc(Cl)ccc1Cl,4.35%
4,Cc1ccccc1NC(=O)c1cc(S(=O)(=O)Nc2cccc(C(=O)O)c2)ccc1Cl,-0.84%
5,Cc1ccc(-n2ncc3c(=O)n(-c4ccc(C)c(C)c4)c(-c4ccco4)nc32)cc1,-5.3%
6,CC(C)c1ccc2oc(=O)cc(CN3CCN(Cc4ccccc4)CC3)c2c1,0.92%
7,O=C(Cn1ncc2c3ccccc3n(Cc3ccccc3)c2c1=O)NCCCN1CCOCC1,-3.84%
8,CC1CC(C)CN(S(=O)(=O)c2cccc(C(=O)N3C(=O)c4cccc(N)c4C3=O)c2)C1 (stereo not drawn),-1.13%
9,COC(=O)CN1C(=O)[C@H]2[C@@H](C3CC3)N3C(=O)CN(Cc4ccc(-c5ccccc5)cc4)C(=O)[C@@]3(Cc3ccccc3)[C@H]2C1=O,0.43%
10,O=C(N/N=C/c1sc(N2CCCCC2)nc1-c1cccs1)c1cccnc1,30.7% (active)
11,C/C(=C\c1ccco1)C1Nc2cccc3cccc(c23)N1,18.5% (active)
12,CC1(C)C2CCC1(C)C(OC(=O)c1ccc(O)cc1)C2 (stereo not drawn),-4.06%
13,COC(=O)c1ccc(CNC(=O)c2ccc3oc(C(C)C)nc3c2)cc1,-1.84%
14,CC(C)(C)NC(=O)NC(=O)COC(=O)Cc1ccc(Cl)cc1Cl,-3.17%
15,O=C(NNc1c2ccccc2nc2ccccc12)c1cc2ccccc2cc1O,71.8% (active)
16,O=C(NCCN1C(=O)S/C(=C\c2cccnc2)C1=O)c1cccc(OC(F)F)c1,2.13%
17,Cn1c(=O)c2c(ncn2CC(COCc2ccccc2Cl)OCc2ccccc2Cl)n(C)c1=O (stereo not drawn),2.8%
18,S=C(Nc1ccc2c(c1)OCO2)N1CCCC1,-2.94%
